The panel holds about 83,000 compounds, 20% with a hit somewhere; the sample as a whole holds those more often.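 Cell lines were cultured in 96-well plates, exposed to a single compound concentration, and assessed for percent growth 48 hours later.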 Unmarked numbers belong to inactive results. Calls of active or inactive are those of the source. Rule for the calls: active = growth percent below 10; inactive = the rest.
Tests used:
Assay in all cases: NCI-60 one-dose screen, 48 h (100 = growth as untreated, 0 = no growth, -100 = all killed)
Conditions in all cases: 10 µM unless noted
NCI-H23 lung = tested on: NCI-H23 lung
NCI-H226 lung = tested on: NCI-H226 lung
NCI-H322M lung = tested on: NCI-H322M lung
HOP-62 NSCLC = tested on: HOP-62 NSCLC
NCI-H460 lung = tested on: NCI-H460 lung
HOP-92 NSCLC = tested on: HOP-92 NSCLC
NCI-H522 lung = tested on: NCI-H522 lung
A549/ATCC NSCLC = tested on: A549/ATCC NSCLC
786-0 renal = tested on: 786-0 renal
COLO 205 colon = tested on: COLO 205 colon
DU-145 prostate = tested on: DU-145 prostate
K-562 leukemia = tested on: K-562 leukemia
MALME-3M melanoma = tested on: MALME-3M melanoma
MDA-MB-231 breast = tested on: MDA-MB-231 breast
RXF 393 renal = tested on: RXF 393 renal
SF-268 CNS = tested on: SF-268 CNS
SF-295 CNS = tested on: SF-295 CNS
SF-539 CNS = tested on: SF-539 CNS
UACC-257 melanoma = tested on: UACC-257 melanoma
M14 melanoma = tested on: M14 melanoma

SMILES | growth (NCI-H23 lung) | growth (NCI-H226 lung) | growth (NCI-H322M lung) | growth (HOP-62 NSCLC) | growth (NCI-H460 lung) | growth (HOP-92 NSCLC) | growth (NCI-H522 lung) | growth (A549/ATCC NSCLC) | growth (786-0 renal) | growth (COLO 205 colon) | growth (DU-145 prostate) | growth (K-562 leukemia) | growth (MALME-3M melanoma) | growth (MDA-MB-231 breast) | growth (RXF 393 renal) | growth (SF-268 CNS) | growth (SF-295 CNS) | growth (SF-539 CNS) | growth (UACC-257 melanoma) | growth (M14 melanoma)
Cc1nc2ncnc(Cl)c2[nH]1 | 95.3% | 101% | 98.2% | 112% | 104% | 77.7% | 91.3% | 93.1% | 105% | 113% | 106% | 97.3% | 106% | 103% | 112% | 103% | 107% | 103% | 91.1% | 88.8%
N#Cc1c(N)nnn1Cc1cc(=O)oc2c1ccc1ccccc12 | 93.2% | 83.9% | 102% | 101% | 101% | 87.8% | 78.1% | 91.1% | 102% | 112% | 105% | 93.6% | 103% | 86.7% | 104% | 98% | 109% | 113% | 97.7% | 101%
O=C(/C=C/c1cccs1)c1ccc(Cl)nc1 | 102% | 107% | 99.3% | 94.9% | 106% | 105% | 82% | 98.6% | 93.7% | 108% | 106% | 97.1% | 95.7% | 116% | 119% | 102% | 101% | 101% | 100% | 101%
O=C1/C(=C/c2ccc(F)cc2)COc2ccc(O)cc21 | 97% | 108% | 94.6% | 104% | 98.8% | 104% | 75.7% | 92.5% | 79.8% | 94.3% | 96.5% | 4.82% (active) | 85.6% | 97.2% | 104% | 90% | 104% | 87.2% | 107% | 88.1%
COc1cc(C(=O)n2nc(N3CCN(C)CC3)c3cc(N)ccc32)cc(OC)c1OC | 38.3% | 47.6% | 58.6% | 32.5% | 38.8% | 43% | -7.31% (active) | 65.3% | 24.7% | 107% | 22.5% | 10.4% | 65.3% | 50.3% | -13.3% (active) | 47.2% | 4.42% (active) | -14.1% (active) | 85.3% | 2.63% (active)
O=C(Nc1ncc(Cc2ccc(Cl)c(C(F)(F)F)c2)s1)c1ccc2nnsc2c1 | 37.4% | 66.5% | 69.2% | 51.5% | 27.2% | 64.9% | 38.7% | 40.7% | 53.2% | 57.3% | 53.7% | 24.7% | 48.7% | 67.4% | 75.6% | 50.7% | 20% | 5.13% (active) | 64.9% | 32.2%
C=C1C(=O)O[C@H]2[C@H]1CC/C(COC(=O)CSCCSCC(=O)OC/C1=C/CC[C@@]3(C)O[C@H]3[C@H]3OC(=O)C(=C)[C@@H]3CC1)=C\CC[C@@]1(C)O[C@@H]21 | 40.6% | 8.95% (active) | 77.2% | 81.2% | 22.1% | -0.141% (active) | -76.2% (active) | 69.5% | -24.2% (active) | -37.7% (active) | 32.3% | 1.81% (active) | -8.71% (active) | -37.2% (active) | -85.1% (active) | 16.7% | 67.2% | 1.67% (active) | 49.9% | 3.06% (active)
Cc1cccc(Cl)c1NC(=O)c1ccc2nc(NC(=O)NCCN(C)C)sc2c1 | 103% | 100% | 101% | 60.3% | 107% | 64.1% | 77.5% | 102% | 87.7% | 45.1% | 104% | 14.7% | 70.7% | 92.6% | 47.5% | 93.6% | 86.7% | 79.8% | 86.1% | 90.5%
Cn1cc(-c2nc(-c3c[nH]c4ccncc34)cs2)c2ccccc21 | 86% | 87.6% | 82.5% | 60.4% | -37.7% (active) | 53.9% | 66.8% | 42.1% | 77.3% | -67.3% (active) | 44% | -33.2% (active) | 54% | 25.2% | 70.8% | 77.3% | 65.5% | 78.7% | 91.2% | -71.5% (active)
Cc1ccc2c3c(c(=O)[nH]c2c1)C1(C(C#N)=C(N)O3)c2cc(Br)ccc2-c2ccc(Br)cc21 | 6.8% (active) | -17% (active) | 16.5% | -27.5% (active) | -56.5% (active) | -10.8% (active) | -8.2% (active) | -42.4% (active) | -19.5% (active) | -51.8% (active) | -7.81% (active) | 18.8% | -47.9% (active) | -33.9% (active) | -63.6% (active) | -26.9% (active) | -68.7% (active) | -51% (active) | 71.2% | 50.6%
CC1(C)CC[C@]2(C(=O)O)CC[C@]3(C)C(=CC[C@@H]4[C@@]5(C)C/C(=C/O)C(=O)C(C)(C)[C@@H]5CC[C@]43C)[C@@H]2C1 | 22.2% | 96.2% | 62.2% | 73.1% | 83.6% | 89% | 25.2% | 89.4% | 84.3% | 74.9% | 85.2% | 32.2% | 89.9% | 111% | 93.7% | 57.2% | 79.9% | 29.2% | 91.6% | 79.1%
O=C1/C(=C/c2ccc(F)cc2)COc2ccc(O)c(O)c21 | 44.3% | 79.6% | 39.9% | 8.74% (active) | 48.6% | 6.21% (active) | -65.1% (active) | 47.4% | -47.6% (active) | 28% | 18.6% | 10.6% | -10.4% (active) | -12.1% (active) | -3.02% (active) | 13.1% | 75% | -62.1% (active) | 15.8% | 37.5%
CCNC(=O)c1[nH]cc(-c2ccccc2)c1-c1cc(OC)c2c(c1OC)OCO2 | 93.8% | 86.9% | 93.7% | 91.8% | 108% | 83.9% | 93.4% | 96% | 101% | 111% | 112% | 94% | 110% | 97.2% | 102% | 97.6% | 100% | 102% | 102% | 95.8%
CCN(C(=O)N1CCN(c2cc3c(cc2F)c(=O)c(C(=O)O)cn3C2CC2)CC1)c1nc(-c2ccc(Cl)cc2)cs1 | 3.93% (active) | 11.9% | 11% | 14.2% | 8.51% (active) | -19.2% (active) | 1.67% (active) | 12.9% | 12.7% | 0.749% (active) | 23.5% | 12.7% | 6.66% (active) | -21.5% (active) | 18.2% | 21.8% | -0.18% (active) | 11.8% | 12.9% | 23%
CN(C)CCNC(=O)c1cccc(-c2cnc3ccc(-c4ccc5c(c4)OCO5)nn23)c1 | 69.2% | 75.3% | 58.6% | 88.4% | 4.35% (active) | 72.4% | 87.7% | 87% | 74.2% | 74.8% | 66.5% | 1.77% (active) | 88.7% | 77.9% | 42.3% | 76.7% | 106% | 66.9% | 108% | 67.7%
COc1cc(OC)cc(C2=C3CC[C@@H]4[C@H](CC[C@]5(C)C(=O)CC[C@@H]45)C3=CC3C(O)c4cccnc4N4C(=O)COC234)c1 (stereo not given in full) | 98.6% | 102% | 114% | 95.3% | 103% | 104% | 90.3% | 94.2% | 98.5% | 109% | 110% | 92.7% | 103% | 97.8% | 107% | 92.8% | 97.6% | 102% | 98.1% | 104%

From PubChem BioAssay (NCI)
